Screens deposited in PubChem BioAssay by Broad Institute.
The list is not random: actives were taken first. Their share in the collection is about 2.7%.
CFTR F508del cor – correctors of CFTR F508del function in bronchial epithelial cells; CFBE cells, YFP halide quenching; stimulated with forskolin plus potentiator P3; % fluorescence drop versus neutral controls; activity (quench increase), % at 7.58 µM; 350,000 compounds, 0.36% hits; AID 720511;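 active = mean added fluorescence quench of at least 8% versus neutral control, with both replicates also reaching 8%; inconclusive = only one of the mean or replicate conditions met; inactive = mean below 8% and not both replicates reaching 8%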;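 also: cells transiently co-express mutant CFTR-F508del with the halide-sensitive YFP; corrector assay measuring rescue of mutant channel to the surface after 24 h compound exposure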
EWS-Fli block – blocks EWS/Fli oncoprotein-driven transcription; A673 NR0B1-luciferase reporter, viability-normalised; inhibition, % at 12.6 µM; 350,000 compounds, 0.67% hits; AID 651661;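 active = mean inhibition of at least 50% after viability correction, with every replicate also passing that limit; inconclusive = mean reaches 50% but only one of two replicates passes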;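 also: firefly luciferase signal divided by Alamar Blue viability fluorescence both relative to DMSO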
PGC1a acetyl inh – lowers PGC1a acetylation signal in U2OS cells; AlphaScreen anti-acetyl-lysine; with virally co-expressed GCN5 acetyltransferase; inhibition, % at 15.6 µM; 350,000 compounds, 0.17% hits;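 active = every replicate shows inhibition of at least 40%; inconclusive = mean inhibition at least 40% but some replicate below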;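 also: 0% = neutral control wells and 100% = positive control wells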
PAX8 reporter – inhibitors of PAX8 transcriptional activity in RMG-I cells. RMG-I TPO-luciferase reporter, SteadyGlo, 24 h. inhibition, % at 12.6 µM. 360,000 compounds, 1.2% hits. AID 652154;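 active = mean replicate inhibition at least 60% with every replicate also reaching 60%; inconclusive = only one of the two criteria is met; inactive = mean below 60% and not all replicates reaching 60%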;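 also: luciferase light reporting Pax8 driven TPO promoter activity; plate controls were median of neutral control wells for no effect and mitoxantrone controls for full effect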
Env fusion inh – HIV envelope-mediated fusion inhibition. inhibition, % at 12.3 µM. AID 651610. HeLa-JRFL Env/CEM21 cell fusion, luciferase. 360,000 compounds, 1.1% hits;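 active = mean replicate inhibition score of at least 50 and every replicate individually at or above 50; inconclusive = only one of the two criteria met; inactive = mean below 50 and not all replicates reaching 50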;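 also: 0% = plate neutral controls and 100% = maraviroc near 300 nM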
GSIS activator – GLuc luminescence reporter in INS-1E cells, primary screen for activators of glucose-dependent secretion of insulin; INS-1E GLuc reporter insulin secretion, 2-3 h; activation, % at 16.6 µM; 370,000 compounds, 0.61% hits; AID 743287;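 active = lowest replicate activation of at least 40%, so every replicate reaches that level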;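 also: 0% = median of neutral control wells and 100% = median of IBMX positive control wells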
An asterisk follows results filed as active; u = inconclusive; x = not tested or not shown; [ ] = dose if it differs, or a comment.

SMILES | CFTR F508del cor | EWS-Fli block | PGC1a acetyl inh | PAX8 reporter | Env fusion inh | GSIS activator
N/C(=N\OC(=O)c1ccccc1Cl)c1ccncc1 | 0.4 | -52.4 | x | -90.3 | -105.2 | 2.0
Cc1ccc(S(=O)(=O)Nc2nc(C)cc(NCCN)n2)cc1 | -2.5 | 8.4 | -2.1 | x | x | 7.6
CNC[C@H]1OCCCC[C@@H](C)Oc2ccc(NC(=O)Nc3ccc(OC)cc3)cc2C(=O)N([C@H](C)CO)C[C@@H]1C | 0.6 | 2.8 | 5.0 | -18.8 | 2.7[16.7 µM] | 11.3
N#C[C@@H]1[C@H](c2ccc(-c3cccc(F)c3)cc2)[C@H](CO)N1C(=O)c1cccnc1 | 1.7 | 8.0 | 5.9 | 1.1 | 66.5*[16.7 µM] | -31.1
CC/C(O)=C1\C(=O)CC(c2ccccc2)CC1=NC(C)C (stereo not given) | x | -17.0 | x | 8.9 | -3.0 | 63.3*
Cc1ccc(S(=O)(=O)Nc2ccc3c(c2)C(=O)N([C@H](C)CO)C[C@@H](C)[C@@H](CN(C)S(=O)(=O)c2ccc(C)cc2)OCCCC[C@H](C)O3)cc1 | 2.3 | 6.0 | -1.4 | -26.9 | -12.5[16.7 µM] | 6.5
Cc1ccc(C(=O)n2nc(-c3cccnc3)nc2N)cc1 | x | x | 4.5 | x | 9.1 | 71.9*
CCN(CC)CCCNc1ccc(-c2nnc(-c3ccc(OCC(C)C)cc3)o2)cn1 | -1.0 | 61.0* | -29.8 | 41.6 | -7.6 | 30.4
CCCN(CC(=O)Nc1ccccc1OC)C(=O)c1cc(S(=O)(=O)NCc2ccccc2)ccc1C | -1.4 | x | x | 9.2 | 35.0 | -20.9
CCN(c1ccccc1)S(=O)(=O)c1ccc(OC)c(OC)c1 | 1.3 | -13.1 | 5.9 | x | x | 55.3*
Cc1cccc(C)c1N(CC(O)Cn1c2ccccc2c2ccccc21)S(C)(=O)=O (stereo not given) | x | x | -9.1 | x | 83.8* | x
C[C@H]1CN([C@@H](C)CO)C(=O)c2cc(NC(=O)CCCCCC(=O)Nc3ccccc3N)ccc2O[C@H]1CN(C)C(=O)Nc1ccc(F)cc1 | -1.8 | -6.3 | -1.9 | -12.8 | x | -12.8
C[C@H]1CN([C@@H](C)CO)C(=O)Cc2cc(NC(=O)c3ccncc3)ccc2O[C@H]1CN(C)S(=O)(=O)c1cn(C)cn1 | -1.0 | -0.9 | 0.4 | x | -9.0[16.7 µM] | 19.2
C[C@H](CO)N1C[C@H](C)[C@H](CN(C)C(=O)NC2CCCCC2)OCCCC[C@H](C)Oc2ccc(NS(=O)(=O)c3ccccc3)cc2C1=O | -1.9 | 4.2 | 0.6 | 14.6 | -24.7[16.7 µM] | -35.7
C[C@H]1CN([C@@H](C)CO)C(=O)CCCn2nncc2CO[C@H]1CN(C)C(=O)Nc1ccc(-c2cccs2)cc1 | 1.5 | -2.1 | x | 66.0* | x | -11.0
C[C@H](CO)N1C[C@H](C)[C@H](CN(C)S(=O)(=O)c2ccccc2)Oc2ccc(NC(=O)Nc3ccc(C(F)(F)F)cc3)cc2CC1=O | 4.1 | 60.7* | 4.8 | 15.7 | x | -29.3
Cc1sc(NC(=O)c2ccco2)nc1-c1ccc2c(c1)CC(C)N2C(=O)C1CC1 (stereo not given) | 7.5 | -16.4 | x | x | x | 11.5
C[C@H](CO)N1C[C@H](C)[C@H](CN(C)CC2CCCCC2)OCCCC[C@H](C)Oc2ccc(NC(=O)Nc3cccc4ccccc34)cc2C1=O | -2.4 | 92.0* | -1.9 | 2.6 | 46.7[16.7 µM] | -7.3
Cc1ccc(-c2cc(C(=O)NCc3cnn(C)c3)c3cc(Br)ccc3n2)cc1 | x | x | -1.1 | x | x | 334.9*
CCOc1ccc(N(CC(=O)Nc2ccc(C)cc2)S(=O)(=O)c2c(C)noc2C)cc1 | 0.2 | 7.4 | -26.1 | 12.6 | -23.5 | -38.7
COc1cc(OC)c(OC)cc1CCC(C)NC(=O)Cc1ccccc1 (stereo not given) | -0.3 | 4.5 | -16.3 | 16.7 | 11.7 | 44.0*
COc1cccc(-c2cc3nc(-c4ccccc4)cc(=O)n3[nH]2)c1 | 11.6* | 37.0 | x | 0.1 | -73.2 | 19.9
C[C@@H]1CN([C@H](C)CO)C(=O)c2cc(NS(=O)(=O)c3ccc(Cl)cc3)ccc2O[C@@H]1CN(C)S(C)(=O)=O | 1.4 | -1.8 | -4.3 | x | -0.6[16.7 µM] | -10.3
CCCNC(=O)N1[C@H](CO)[C@@H](c2ccc(C3=CCCC3)cc2)[C@@H]1CN(C)C(C)=O | 8.1* | -12.9 | -10.4 | -9.3 | x | -2.9
C[C@H]1CN([C@@H](C)CO)C(=O)Cc2cc(NS(=O)(=O)c3ccc(F)cc3)ccc2O[C@H]1CN(C)Cc1ccc(C(=O)O)cc1 | 2.6 | -2.5 | 6.2 | x | -2.5[16.7 µM] | 9.0
CC(C)C[C@H](NC(=O)c1nc[nH]c1C(=O)N1CCN(C(=O)OC(C)(C)C)CC1)C(=O)OC(C)(C)C | 12.3* | -15.3 | x | 18.0 | -9.0 | -26.1
CCCCNC(=O)C(Sc1ccccc1)c1ccccc1 (stereo not given) | -0.4 | -9.4 | 3.1 | 144.8* | x | x
